PubChem BioAssay AID2111 (National Center for Advancing Translational Sciences (NCATS), 2009)
Values joined by “and” are separate entries in the source; they are usually repeats but may differ in a detail not shown here. Equal entries are not always repeated. Active and inactive are the calls of the source. The call rests on the fitted dose curve; in most records, active means well fitted curve in either direction with a large enough effect; inconclusive means small, poorly fitted or top-dose-only effect; inactive means no such curve, though single readings can be large or run the other way.

Target: Lysosomal alpha-glucosidase (Homo sapiens) (UniProt P10253)
Experiment: Confirmation of Inhibitors and Activators of Human alpha-Glucosidase From Spleen Homogenate Using an Alternate Red Fluorescent Susbtrate
Conditions: resorufin-glucoside fluorescence; series mostly up to 62.8 µM; activity change, negative = inhibition: at the top concentration
From the text: NIH Chemical Genomics Center [NCGC] NIH Molecular Libraries Probe Production centers Network [MLPCN] MLPCN Grant: 1R03MH084841-01 Assay Submitter (PI): Wei Zheng NCGC Assay Overview: Alpha-glucosidase is responsible for hydrolysis of terminal, non-reducing 1,4-linked alpha-D-glucose residues with release of alpha-D-glucose. It is a lysosomal hydrolase that is required for the degradation of a small percentage (1-3%) of cellular glycogen in human. Deficiency of this enzyme results in glycogen-storage disease type II (GSDII), also referred to as Pompe disease, an autosomal recessive disorder. Structurally normal glycogen is accumulated in lysosomes and cytoplasm in affected patients, primarily in muscle tissues. Excessive glycogen storage within lysosomes may interrupt normal functioning of other organelles and leads to cellular injury. In turn, this leads to enlargement and dysfunction of the entire organ involved (eg, cardiomyopathy and muscle weakness). It has reported that the improper folding and trafficking of alpha-glucosidase resultinged from the genetic mutations may account for a significant number of Pomrope patients. […] We optimized this alpha-glucosidase assay in 1536-well plate format for identifying the novel small molecule inhibitors with the structures other than the sugar analogs in order to develop the new pharmacological chaperones. In particular, this assay is directed towards discovering compounds active in a more natural setting, tissue homogenate, that may have been missed by screens of the purified enzyme under more stringent conditions. This assay attempted to confirm hits from the primary screening using an alternate fluor than the primary screen used.
NCGC Assay Protocol Summary: This is a fluorogenic enzyme assay with Resorufin-alpha-D-glucopyranoside as the substrate and human spleen homogenate containing alpha-glucosidase as the enzyme preparation. Upon hydrolysis of this fluorogenic substrate, the resulting product, resorufin (which excites at 573 nm and emits at 610 nm) can be detected by a fluorescence plate reader. Data were normalized to the controls for basal activity (without enzyme) and 100% activity (with enzyme). The AC50 values were determined from concentration-response data modeled with the standard Hill equation. Assay buffer: 50 mM citric acid (titrated with potassium phosphate to pH 5.0), 0.01% Tween-20 (pH 5.0 is an optimal condition for this enzyme assay) 1536-well assay protocol for the alpha-glucosidase from human spleen homogenate: (1) Add 2 ul/well spleen homogenate (1 ug) (2) Add 23 nL compounds in DMSO solution. The final titration was 0.5 nM to 58 uM. (3) Add 2 ul of substrate (1 mM final) (4) Incubate at 37 C for 40 min (5) Add 2 ul stop solution (1M NaOH and 1M Glycine mixture, pH 10) (6) Detect the assay plate in a ViewLux plate reader (PerkinElmer) with […]. Keywords: Alpha-glucosidase, Pompe Disease, pharmacological chaperone, chaperone therapy, high throughput screening, alpha-glucosidase inhibitor, MLSMR, MLSCN, NIH Roadmap, qHTS and NCGC

Structure (SMILES)	Potency	activity change, negative = inhibition
O=C1Cc2cc(S(=O)(=O)N3CCN(c4ccc(CO)cc4)CC3)ccc2N1	13 µM [inhibitor] (active)	
COc1ccc(N2CCN(S(=O)(=O)c3ccc4c(c3)CC(=O)N4)CC2)cc1	6.68 µM [inhibitor] (active)	
O=Cc1ccc(N2CCN(S(=O)(=O)c3ccc4c(c3)CC(=O)N4)CC2)cc1	5.17 µM [inhibitor] (active)	
CCCN1CNc2c(c(=O)[nH]c(=S)n2CCc2ccc3c(c2)OCCO3)C1	8.91 µM (active)	
CC(=O)c1ccc(N2CCN(C(=O)c3ccc4c(c3)CC(=O)N4)CC2)cc1		-5.87% (inactive)
O=c1[nH]cc(C#Cc2ccccc2)c2ncncc12		-8.47% (inactive)
N#Cc1ccc(N2CCN(S(=O)(=O)c3ccc4c(c3)CC(=O)N4)CC2)cc1	1.63 µM [inhibitor] (active)	
COc1ccc(C#Cc2c[nH]c(=O)c3cncnc23)cc1OC		5.09% (inactive)
Clc1ncc(C#Cc2ccccc2)c2ncncc12		8.26% (inactive)
CC(=O)c1ccc(N2CCN(S(=O)(=O)c3ccc4c(c3)CC(=O)N4)CC2)cc1	1.03 µM [inhibitor] (active) and 943 nM [inhibitor] (active) and 2.06 µM [inhibitor] (active)	
COc1ccc(CCc2c[nH]c(=O)c3cncnc23)cc1OC		0.972% (inactive)
CC(=O)c1ccc(N2CCN(S(=O)(=O)c3ccc4c(c3)CCCN4C(C)=O)CC2)cc1		10.5% (inactive)
O=C1Cc2cc(S(=O)(=O)N3CCN(c4ccc(Br)cc4)CC3)ccc2N1		-12.5% [at 130 µM] (inactive)
CCCN1CNc2c(c(=O)[nH]c(=S)n2CCc2cc(Cl)ccc2Cl)C1	10 µM (active)	
CCCN1CNc2c(c(=O)[nH]c(=S)n2CCc2ccc(Cl)cc2Cl)C1	7.94 µM (active)	
CCCN1CNc2c(c(=O)[nH]c(=S)n2CCc2ccc(C)c(C)c2)C1	7.94 µM (active)	
CC(=O)c1ccc(N2CCN(S(=O)(=O)c3cc4c(cc3Cl)NC(=O)C4)CC2)cc1	4.61 µM [inhibitor] (active) and 3.66 µM [inhibitor] (active)	
CCCN1CNc2c(c(=O)[nH]c(=S)n2CCc2cccc(OC)c2)C1	10 µM (active)	
CCCN1CNc2c(c(=O)[nH]c(=S)n2CCc2cccc(OC)c2OC)C1	15.8 µM (active)	
CCCN1CNc2c(c(=O)[nH]c(=S)n2CCC)C1		-4.56% (inactive)

Structure (SMILES)	Potency	activity change, negative = inhibition
O=C1Cc2cc(S(=O)(=O)N3CCN(c4ccc([N+](=O)[O-])cc4)CC3)ccc2N1	5.8 µM [inhibitor] (active)	
CCCN1CNc2c(c(=O)[nH]c(=S)n2CCc2ccccc2C)C1	12.6 µM (active)	
CC(=O)c1ccc(N2CCN(S(=O)(=O)c3ccc4c(c3)C(=O)OC4)CC2)cc1		9.03% (inactive)
CCCN1CNc2c(c(=O)[nH]c(=S)n2CCc2cc(C)ccc2C)C1	8.91 µM (active)	
COc1ccc(CCn2c3c(c(=O)[nH]c2=S)CN(c2ccccc2)CN3)cc1OC	25.1 µM (active)	
CC(=O)c1ccc(N2CCN(S(=O)(=O)c3ccc4c(c3)CCCC(=O)N4)CC2)cc1		-0.443% (inactive)
CCCN1CNc2c(c(=O)[nH]c(=S)n2CCc2ccccc2Cl)C1	11.2 µM (active)	
CC(=O)c1ccc(N2CCN(S(=O)(=O)c3ccc4c(c3)CC(C)N4C(C)=O)CC2)cc1 (stereo not given)		11.1% (inactive)
COC(=O)c1ccc(N2CCN(S(=O)(=O)c3ccc4c(c3)CC(=O)N4)CC2)cc1	1.16 µM [inhibitor] (active)	
CC(=O)N1CCN(S(=O)(=O)c2ccc3c(c2)CC(=O)N3)CC1	14.9 µM [inhibitor] (active)	
CCCN1CNc2c(c(=O)[nH]c(=S)n2CCc2cc(Cl)cc(Cl)c2)C1	12.6 µM (active)	
CC(=O)c1ccc(N2CCN(S(=O)(=O)c3ccc(N4CCCC4=O)cc3)CC2)cc1		2.9% (inactive)
CCCN1CNc2c(c(=O)[nH]c(=S)n2CCc2cccs2)C1	31.6 µM (active)	
CCCN1CNc2c(c(=O)[nH]c(=S)n2CCc2ccc(C)cc2C)C1	11.2 µM (active)	
CC(=O)c1ccc(N2CCN(S(=O)(=O)c3ccc4c(c3)n(C)c(=O)n4C)CC2)cc1		0.436% (inactive)
CCCN1CNc2c(c(=O)[nH]c(=S)n2CCC(C)(C)C)C1		2.22% (inactive)
CCCN1CNc2c(c(=O)[nH]c(=S)n2CCc2ccsc2)C1	28.2 µM (active)	
O=S(=O)(c1ccc(Cl)cc1)N1CCN(c2nc(Nc3cc(Cl)ccc3O)nc3ccccc23)CC1		7.06% [at 32.4 µM] (inactive)
CC(=O)c1ccc(N2CCN(S(=O)(=O)c3ccc4[nH]c(=O)oc4c3)CC2)cc1		-4.53% (inactive)
CCCN1CNc2c(c(=O)[nH]c(=S)n2CCc2cc(OC)ccc2OC)C1	12.6 µM (active)	
